The values below come from PubChem BioAssay.

The structures appear in SMILES notation. Values without a mark were called inactive. The source made the active and inactive calls.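 How the source made its calls: active means z-score of at least 1.8 in each of two replicates, scored against plate mean and spread of sample wells; inactive means the rest.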

The nature of this test: viability rescue of complex I mutant cybrids, primary screen, cell-based, galactose medium, ATP luminescence (AID 1645843).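 Further: positive z means more ATP and so rescue of galactose-driven cybrid death.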 To be noted: complex I mutant cybrid cells, 72 h, active compounds read high.
With `Cc1ccc(NC(=O)c2csc(Cc3ccccc3)n2)cn1`, the z-score was -1.08. To `Cc1nsc(NC(=O)NCc2cc(Cl)ccc2Cl)n1` belongs -1.1; to `CN(Cc1nc(-c2cccnc2)no1)C(=O)c1nc2ccccc2s1`, 0.26; to `Cc1ccc2c(C(=O)N3CCN(C)C(=O)C3C)cc(-c3cnn(C(C)C)c3)nc2c1` (centres undefined), -0.56. Under `O=C(CC1CCCCCC1)N1CCC(n2cc(-c3ccccn3)nn2)CC1` stands -0.34. `CCC(CC)(CCC#N)CNC1COC2(CCCC2)C1` (centres undefined): the z-score was -0.555.

With `Cc1ccc(C)c(-c2c(C)sc3ncn(C4CCN(C)C4=O)c(=O)c23)c1` (centres undefined), the z-score was 0.12.

For `Cc1nc(NC(=O)N2CCCC(c3nc4ccccc4[nH]3)C2)nn1C` (centres undefined), the z-score was 0.195.

On to `Cc1nc(C(=O)N(Cc2cccnc2)Cc2ccc3c(c2)OCO3)cs1`, for which the z-score was -0.675. Turning to `CCN(Cc1ccncc1)C(=O)c1cc(-c2cnc(C)nc2)nc2c(C)cccc12`, the z-score is -0.835. Under `COc1ccc(C(=O)N2CCN(C(=O)c3cc(C)c(C)cc3C)CC2)cc1` stands 0.125.

Consider `CC(C)CN(C)Cc1cn(C2CCN(C3CCCCCC3)CC2)nn1`, for which the z-score is -0.485. To `CCCCc1cn(C2CCN(C(=O)C3CC3(CC)CC)CC2)nn1` (centres undefined) belongs 0.39; to `O=C(C1CCCCCC1)N1CCC(Cn2cc(CCCO)nn2)CC1`, -0.325. With `CN(C)C(=O)c1cccnc1-c1ccc2ncccc2c1`, the z-score is -0.545. Under `Cc1cccc2c(C(=O)N(C)C(C)C)cc(-c3cnn(C(C)C)c3)nc12` stands 2.17 (active); under `CN(CC1Cc2ccccc2O1)C(=O)Nc1nc(-c2ccccc2)ns1` (centres undefined), 1.98.

In the case of `CC(CCCC(C)(C)O)CCN1CCC(N(C)CCO)CC1` (centres undefined), the z-score is -0.505. Take `CCCc1noc(CN(C)C(=O)CCc2ccc(C)c(C)c2)n1`: the z-score is -0.575. Under `CC(=O)N1CCN(C(=O)c2c(-c3ccccc3)nn(-c3ccccc3)c2C)CC1` stands -0.38; under `Cc1cc(CN2CCC(Cc3ccc(F)cc3)CC2)n(C)n1`, 0.225; under `Cc1nsc(NC(=O)N2CCC(N)CC2)n1`, 0.04. To `CCCc1cn(CC2CCN(C(=O)[C@@H](N)[C@@H](C)CC)CC2)nn1` belongs -0.24. To `Cc1ccc2nc(-c3cnc(C(C)(C)C)nc3)cc(C(=O)N(C)C(C)C)c2c1` belongs -0.47; to `CCCC(CCC)C(=O)N1CCC(n2cc(C3CC3)nn2)CC1`, -0.125. As to `CC(Cc1cccnc1)n1cnc2sc3c(c2c1=O)CCCCC3` (centres undefined), the z-score is 0.91. With `Cc1cc(CC(=O)Nc2cc(C)nn2C2CCCCC2)on1`, the z-score is 0.225. Turning to `Cc1nn(C)cc1-c1ccnc(N2CCCC(c3nc4c(C)cccc4[nH]3)C2)n1` (centres undefined), the z-score is -1.2. Under `Cc1cccc2c(=O)n(Cc3ccc(Cl)s3)cnc12` stands 0.23. Under `Cc1cccc(CN(C)Cc2ccc(-c3nc(C(F)(F)F)c(C)c(=O)[nH]3)cc2)n1` stands 0.78; under `CCn1cnc(NC(=O)NC2CCN(Cc3ccncc3)CC2)n1`, 3.54 (active); under `Cc1cccnc1CC(C)N(C)C(=O)c1cc(-c2cncnc2)nc2c(C)cccc12` (centres undefined), 1.18. For `CN(C)Cc1cn(C2CCN(C(=O)C3CCCCCC3)CC2)nn1`, the z-score is -0.49. To `CCCCc1ncc(-c2nc3ccc(C)cc3c(C(=O)N(C)CC)c2C)cn1` belongs -0.54; to `O=C(C1CCCCCC1)N1CCC(n2cc(C3CCCCC3)nn2)CC1`, 2.69 (active). To `COC(=O)CCC1CCN(C(=O)CCC(C)C)CC1` belongs -0.56; to `CC(C)(O)c1cn(C2CCN(C(=O)CCC(=O)N3CCCCCC3)CC2)nn1`, -0.545. As to `Cc1cc(CN2CCNCC2)ccc1OC1(C(=O)O)CCSCC1`, the z-score was 0.115. To `CN1CCN(c2ccc3cc(Cl)ccc3n2)CC1=O` belongs -0.56.
